Experimental data from PubChem BioAssay (NCATS).
Records with an inconclusive call do not appear. Activity calls are given as the source filed them. Calls follow the shape of the dose curve; as a rule, active = well fitted inhibition curve with a large enough effect; inconclusive = small, poorly fitted or top-dose-only effect; inactive = flat fitted curve, though single readings scatter.

Target: Dual specificity protein kinase CLK4 (Homo sapiens) (UniProt Q9HAZ1)
Experiment: qHTS Assay for Inhibitors of CDC-like Kinase 4 (ADP-Glo Assay) (AID 1771); also: nearly all actives have a fitted effect of over 70% in size
Details: recombinant CLK4, ADP-Glo luminescence; series mostly up to 80 µM; activity change, negative = inhibition: at the top concentration
How it was run: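 ADP production was read by ADP-Glo luminescence after residual ATP depletion, following 1 h room-temperature reaction of 25 nM Clk4, 1 uM ATP and 100 uM RS peptide with MgCl2, EGTA, DTT and Triton X-100.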
% is scaled to controls: 0 for no effect and ±100 for the full control effect; potency is read from the fitted curve at half-maximal effect.

Sequence of Dual specificity protein kinase CLK4 (Homo sapiens) (Q9HAZ1 whole entry, looked up): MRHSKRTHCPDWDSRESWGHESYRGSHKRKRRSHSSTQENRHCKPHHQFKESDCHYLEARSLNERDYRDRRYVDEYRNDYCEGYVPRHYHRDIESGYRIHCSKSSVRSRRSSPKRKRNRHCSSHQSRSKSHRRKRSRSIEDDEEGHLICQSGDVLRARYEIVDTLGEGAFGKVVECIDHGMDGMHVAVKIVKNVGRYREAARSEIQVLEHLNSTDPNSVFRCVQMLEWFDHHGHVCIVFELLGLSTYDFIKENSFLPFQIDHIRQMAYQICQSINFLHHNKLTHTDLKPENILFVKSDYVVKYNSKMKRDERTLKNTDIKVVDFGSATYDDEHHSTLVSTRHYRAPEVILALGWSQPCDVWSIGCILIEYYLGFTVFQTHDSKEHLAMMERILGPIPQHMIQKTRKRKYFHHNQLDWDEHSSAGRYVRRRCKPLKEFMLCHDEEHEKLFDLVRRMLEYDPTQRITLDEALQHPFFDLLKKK

| SMILES | activity change, negative = inhibition | Potency |
| --- | --- | --- |
| Cc1nc2cnc(Oc3cccc(Cl)c3)nc2n(C2CC2)c1=O | -3.86% (inactive) |  |
| CNc1ncncc1-c1ccccc1C(F)(F)F | -0.365% (inactive) |  |
| CC(=O)NCCNc1nc(-c2ccc(C(=O)N(C)C)cc2)nc2ccccc12 | -14.8% (inactive) |  |
| COc1ccc(CNc2ccnc(-c3ccc(C(=O)N(C)C)cc3)n2)c(OC)c1 | -5.08% (inactive) |  |
| Clc1ccccc1-c1cc(NCCN2CCOCC2)ncn1 | -12% (inactive) |  |
| COc1ccc(CNc2cc(-c3cccnc3)ncn2)c(OC)c1 |  | 8.91 µM (active) |
| CCNc1ncc2nc(-c3ccc(OC)cc3)c(=O)n(CCC#N)c2n1 | 3.05% (inactive) |  |
| FC(F)(F)c1ccccc1-c1cncnc1NCc1cccnc1 | -2.28% (inactive) |  |
| COc1ncc2nc(-c3cn(C)c4ccccc34)c(=O)n(C)c2n1 | -12.2% (inactive) |  |
| CN(C)C(=O)c1ccc(-c2cncnc2NCc2ccccc2)cc1 | -6.23% (inactive) |  |
| COc1ccc(-n2c(=O)c(CCc3ccccc3)nc3cncnc32)cc1 | -16.8% (inactive) |  |
| Cc1nc2cnc(N(C)C)nc2n(-c2ccccc2)c1=O | -22.3% (inactive) |  |
| COc1ccccc1CNc1ncncc1-c1ccc(C(=O)N(C)C)cc1 |  | 14.1 µM (active) |
| COc1ccc(CNc2ncncc2-c2ccccc2C(F)(F)F)c(OC)c1 | -1.59% (inactive) |  |
| COCCn1c(=O)c(-c2cccc(C#N)c2)nc2cnc(N3CCOCC3)nc21 | -21% (inactive) |  |
| CNc1ncncc1-c1ccccc1C | 0.321% (inactive) |  |
| O=c1cnc2cnc(Oc3ccccc3)nc2n1C1CC1 | -11% (inactive) |  |
| COCCn1c(=O)c(-c2cccc(C#N)c2)nc2cnc(Oc3ccc(OC)cc3)nc21 | -7.59% (inactive) |  |
| O=c1c(-c2ccccc2)nc2cncnc2n1-c1ccccc1 | -17.4% (inactive) |  |

| SMILES | activity change, negative = inhibition | Potency |
| --- | --- | --- |
| CN(C)C(=O)c1ccc(-c2nccc(N(C)Cc3ccco3)n2)cc1 | 1.8% (inactive) |  |
| CS(=O)(=O)Nc1cccc(-c2cc(NCc3cccs3)ncn2)c1 |  | 12.6 µM (active) |
| COc1ccc(-c2nc3cnc(OC)nc3n(C)c2=O)cc1 | 3.75% (inactive) |  |
| c1ccc(CNc2ncncc2-c2cccnc2)cc1 | -26.8% (inactive) |  |
| CN(C)c1ncc2nc(-c3cccs3)c(=O)n(-c3ccccc3)c2n1 | -14.1% (inactive) |  |
| Cn1c(=O)c(-c2ccc(Cl)cc2)nc2cnc(OCc3ccccc3)nc21 | -6.91% (inactive) |  |
| COc1cccc(Cn2c(=O)c(-c3ccc(Cl)cc3)nc3cnc(N4CCN(C)CC4)nc32)c1 | -3.78% (inactive) |  |
| COc1cccc(Cn2c(=O)c(CCc3ccccc3)nc3cncnc32)c1 | -0.987% (inactive) |  |
| Cn1c(=O)c(-c2ccccc2)nc2cnc(Nc3ccccc3)nc21 | -7.92% (inactive) |  |
| COc1ncc2ncc(=O)n(C3CC3)c2n1 | -6.87% (inactive) |  |
| Cc1cnc(CNc2cc(-c3ccccc3C(F)(F)F)ncn2)cn1 | -28% (inactive) |  |
| CN(C)C(=O)c1ccc(-c2cncnc2NCc2cccnc2)cc1 | -9.41% (inactive) |  |
| COc1ncc2nc(-c3ccc(F)cc3)c(=O)n(CCc3ccccc3)c2n1 | 13.2% (inactive) |  |
| N#Cc1cccc(-c2nccc(-n3ccnc3)n2)c1 |  | 10 µM (active) |
| O=c1c(-c2ccccc2)nc2cnc(Oc3cccc(Cl)c3)nc2n1C1CC1 | 0.812% (inactive) |  |
| CNc1nc(-c2cccnc2)nc2ccccc12 |  | 6.31 µM (active) |
| Cn1cc(-c2nc3cnc(Oc4ccccc4)nc3n(Cc3cccs3)c2=O)c2ccccc21 | 2.68% (inactive) |  |
| COc1cccc(Cn2c(=O)c(-c3ccc(Cl)cc3)nc3cnc(OC)nc32)c1 | -0.755% (inactive) |  |
